The campaign covered roughly 38,000 compounds. About 1,200 (3.2%) showed an effect of 50% or more. The median lay at about -58%. Many of the other results were omitted from the sample, so strong results are more common in it than they were.
The compounds below were run on Plasmodium falciparum (assay: Calibr Malaria Delayed Death Assay SOP). Conditions: concentration 4.99e-06 (unit not given; other assays of the set use mol/L).
Assay type: functional, organism-based
Design: scale not given: in the data most compounds retested in dose-response had high values
With `Cc1ccc(C(=O)N2CC[C@]3(C[C@@H](OCc4ccccn4)CO3)C2)nc1.O=C(O)C(F)(F)F.O=C(O)C(F)(F)F` the “Percent Effect” value was -9.931%.
For `CC(=O)NCCOc1cccc(Br)c1`, the “Percent Effect” value was -82.47%.
For `CO[C@H]1CN(CC2CCOCC2)[C@@H]2CCCO[C@H]12.O=C(O)C(F)(F)F`, the “Percent Effect” value was -55.37%.
With `O=C1NCCCCC1NCc1csc(-c2ccsc2)n1` (configuration not stated) the “Percent Effect” value was -129.5%.
`CN(C)C(=O)c1nn(C)c2c1CN(Cc1cccs1)C2.O=C(O)C(F)(F)F.O=C(O)C(F)(F)F` was tested, and the “Percent Effect” value was -31.31%.
For `N#Cc1cc(C#N)c(SCC(=O)NCc2ccc(F)cc2)nc1N`, the “Percent Effect” value was -76.83%.
With `NCC1(c2cccc(C(F)(F)F)c2)CCCCC1` the “Percent Effect” value was -1.273%.
With `CC(C1CCN(Cc2ccc(OC(F)F)cc2)CC1)N1CCOCC1` (configuration not stated) the “Percent Effect” value was -27.61%.
`C[C@@H]1CN(C2(C(=O)N3CCOCC3)Cc3ccccc3C2)C[C@H](C)O1` was tested, and the “Percent Effect” value was -24.87%.
With `Cc1cc(C(O)CCNS(=O)(=O)c2ccc(Cl)s2)c(C)o1` (configuration not stated) the “Percent Effect” value was -41.19%.
With `Clc1snnc1CN1CCCCC1Cn1cccn1` (configuration not stated) the “Percent Effect” value was -105.5%.
`CN(C)CCN1CCC(CNCc2c[nH]nc2C(C)(C)C)CC1` was tested, and the “Percent Effect” value was -18.94%.
In the case of `CC(C)[C@@H]1CN(C(=O)C2(c3ccccc3)CCN(C)CC2)C[C@H]1N(C)C`, the “Percent Effect” value is reported as 83.06%.
With `Cc1nc(CN2CCC3(CCN(Cc4cnn(C)c4)CC3)C2=O)cs1.O=C(O)C(F)(F)F.O=C(O)C(F)(F)F` the “Percent Effect” value was -122%.
With `COc1ccc(CN2C[C@@H](CN(C)CCO)[C@@H](CO)C2)cc1Cl` the “Percent Effect” value was -13.19%.
In the case of `COC(=O)c1cc(OCC2CCC2)cc(C(=O)N[C@H](C)C(N)=O)c1`, the “Percent Effect” value is reported as -189.7%.
`O=C(NCC1CC1)C1CCC2(CCN(C(=O)c3ccccn3)CC2)O1.O=C(O)C(F)(F)F` (configuration not stated) was tested, and the “Percent Effect” value was -137.4%.
In the case of `Cc1ccc(N2CCC(C(=O)NC3CCc4nccn4C3)CC2)nc1` (configuration not stated), the “Percent Effect” value is reported as -14.8%.
`CCn1ccnc1CNCC(c1ccc(C)s1)N1CCOCC1` (configuration not stated) was tested, and the “Percent Effect” value was 52.86%.
`Cc1ccc(C(=O)NCc2cc(F)ccc2N2CCCN(C)CC2)o1` was tested, and the “Percent Effect” value was 33.96%.
`O=C(Nc1ccccc1)[C@H]1C[C@@H]2CN(C(=O)Nc3ccccc3)C[C@H]1O2` was tested, and the “Percent Effect” value was 18.72%.
With `C[C@]1(O)CN(CC(=O)N2CCCC2)CC[C@@H]1Oc1cccc(F)c1` the “Percent Effect” value was 21.38%.
With `CC(=O)NC1CCN(c2c(C#N)cnc3c(C)cc(F)cc23)CC1` the “Percent Effect” value was 7.696%.
With `CCC1(CC)CC(=O)N(CC(O)c2cccc(F)c2)C1=O` (configuration not stated) the “Percent Effect” value was -47.43%.
For `O=C(NC1CCCN(CCCc2ccccc2)C1)c1ccncc1` (configuration not stated), the “Percent Effect” value was -32.27%.
In the case of `O=C(C1CCOC1)N1C[C@H]2CN(Cc3cccnc3)C(=O)[C@H]2C1.O=C(O)C(F)(F)F` (some centres not stated), the “Percent Effect” value is reported as -57.45%.
`O=C(CCCc1ccc(Cl)cc1)N1CCC(c2nnc[nH]2)CC1` was tested, and the “Percent Effect” value was -167.6%.
In the case of `CNC(=O)c1cnc2c(C)csc2c1`, the “Percent Effect” value is reported as -145.8%.
For `Cc1ccc(-c2cn3c(n2)CO[C@@H](CNCc2cnn(C)c2)C3)cc1`, the “Percent Effect” value was -51.89%.
`CN1CCCN(c2nccc(-c3cc(C(=O)O)ccn3)n2)CC1` was tested, and the “Percent Effect” value was -114.4%.
For `CCN1CCCC(O)(CNCc2ccccc2F)C1` (configuration not stated), the “Percent Effect” value was 38.87%.
With `Cc1ccc(N2CCC3(CCC(=O)N3Cc3ccncc3)CC2)nn1.O=C(O)C(F)(F)F` the “Percent Effect” value was -132.1%.
In the case of `Cl.O=C1CC2(CCCNC2)C(=O)N1Cc1ccc(F)cc1` (configuration not stated), the “Percent Effect” value is reported as -29.07%.
In the case of `Cc1cnn(CC2CCCN2Cc2nnc(C)o2)c1` (configuration not stated), the “Percent Effect” value is reported as -118.7%.
With `CC(O)CN1CCC(CNCc2cccc(C(N)=O)c2)CC1` (configuration not stated) the “Percent Effect” value was -77.28%.
For `CC1CCCCN1CCNC(=O)c1ccn(-c2cccc(F)c2)n1` (configuration not stated), the “Percent Effect” value was 62.87%.
With `Cc1nc(O)cc(CN2CC=C(c3cnn(C(C)(C)C)c3)CC2)n1` the “Percent Effect” value was -65.29%.
`COc1ccc(NC(=O)c2cnc(N3CCN(C)CC3)nc2C)cc1` was tested, and the “Percent Effect” value was -110.8%.
With `CC(C1CCN(Cc2ccc(N(C)C)nc2)CC1)N1CCOCC1` (configuration not stated) the “Percent Effect” value was -9.646%.
With `COc1ccc(NC(=O)Cn2nc(C)ccc2=O)cc1OC` the “Percent Effect” value was -36.97%.
With `CCCS(=O)(=O)N1CCN(C(C)(C)CO)CC1` the “Percent Effect” value was -101.2%.
In the case of `Cc1noc([C@H]2CC[C@@H]3[C@@H](CCN3c3ncccn3)O2)n1`, the “Percent Effect” value is reported as -94.2%.
For `Cc1cc(N2CCCN(CCc3ccccc3)CC2)ccn1`, the “Percent Effect” value was 86.4%.
For `O=S(=O)(NCC1(c2cccs2)CCOCC1)c1ccc2c(c1)OCCO2`, the “Percent Effect” value was -63.38%.
With `NC(=O)COc1ccc(CN2CCNC(C(=O)NC3CC3)C2)cc1Cl` (configuration not stated) the “Percent Effect” value was -16.07%.
`CCC1COCCN1C(=O)NCc1nccn1CCc1ccccc1` (configuration not stated) was tested, and the “Percent Effect” value was -72.5%.
For `Cc1cc(C(=O)N2CCn3cc(CN(C)C)nc3C2)no1`, the “Percent Effect” value was -39.89%.
For `CCN(CC)C(=O)c1nnsc1-c1ccc(C)cc1`, the “Percent Effect” value was -12.06%.
For `CCOc1ccc(C(=O)n2cccn2)cc1`, the “Percent Effect” value was -77.79%.
With `CCN1CCC(CNC(=O)c2cc(Cl)c[nH]2)CC1` the “Percent Effect” value was -105.8%.
`CC(C(=O)Nc1sccc1C(N)=O)N(C)CCOc1ccccc1` (configuration not stated) was tested, and the “Percent Effect” value was 2.405%.
For `Cc1nc2oc(C(=O)N3CCOCC3)c(N)c2c2c1CCCC2`, the “Percent Effect” value was -269.1%.
In the case of `CCOCC1CN(S(=O)(=O)CC)Cc2cnn(CC3CC3)c21.O=C(O)C(F)(F)F` (configuration not stated), the “Percent Effect” value is reported as -13.24%.
`Cc1ccc(F)c(S(=O)(=O)N2CCCC2c2ccncc2)c1` (configuration not stated) was tested, and the “Percent Effect” value was -74.84%.
`CN1C(=O)CC[C@]12CC[C@@H](NC(=O)NCc1cccnc1)CC2.O=C(O)C(F)(F)F` was tested, and the “Percent Effect” value was -78.37%.
For `Cc1ncc(CNC(C)(C)CO)c2cc(C(=O)c3ccc(Br)cc3)oc12`, the “Percent Effect” value was 36.54%.
For `C[C@@H]1CN(Cc2ccncc2)C[C@]1(C)O`, the “Percent Effect” value was -25.52%.
`O=C(N1CCSCC1)C1(O)Cc2ccccc2C1` was tested, and the “Percent Effect” value was -49.25%.
`CN(C)CCNC(=O)c1nc2c(s1)CCCN2C(=O)C1CC1.O=C(O)C(F)(F)F` was tested, and the “Percent Effect” value was 21.8%.
In the case of `CO[C@H]1CNC[C@@H]1NC(=O)c1cc(C)nc2c(C)c(C)ccc12`, the “Percent Effect” value is reported as -1.359%.
With `CN(Cc1ccncc1)Cc1nccn1Cc1ccccc1` the “Percent Effect” value was -44.2%.
`Cc1ccc(OCC2CCCN(c3nc(CO)cs3)C2)cc1` (configuration not stated) was tested, and the “Percent Effect” value was -23.08%.
With `COc1cccc(CSc2nnc(C)n2CC(N)=O)c1` the “Percent Effect” value was -57.97%.
`Cc1cccc(N2CCC(N3CCC4(CCCNC4=O)C3)CC2)c1C` (configuration not stated) was tested, and the “Percent Effect” value was 41%.
For `N#Cc1ccc(N2CCCC3(CCN(c4cccnc4)CC3)C2)cc1.O=C(O)C(F)(F)F`, the “Percent Effect” value was -71.51%.
For `COc1ccc2[nH]cc(-c3ccnc(N4CCC(C)CC4)n3)c2c1`, the “Percent Effect” value was -185.2%.
`CN(C)CC1CN(Cc2ccc(F)cc2)Cc2nccn2C1.O=C(O)C(F)(F)F.O=C(O)C(F)(F)F` (configuration not stated) was tested, and the “Percent Effect” value was 12.77%.
`COC(=O)NCC(=O)NCC(C)(C)c1cccc(Br)c1` was tested, and the “Percent Effect” value was 84.11%.
With `CC(=O)N1C[C@H](NS(=O)(=O)c2cccc(Cl)c2)[C@@H](C(C)C)C1` the “Percent Effect” value was -122%.
With `Cc1nc(CN2CCCN(Cc3nc4ccccc4o3)CC2)no1` the “Percent Effect” value was -14.25%.
In the case of `Cc1nc(CO[C@H]2CN(Cc3cccs3)[C@@H]3COC[C@H]23)cs1.O=C(O)C(F)(F)F.O=C(O)C(F)(F)F`, the “Percent Effect” value is reported as -73.25%.
`CN(C(=O)CSc1ccccn1)C1CCCN(CCc2ccccc2)C1` (configuration not stated) was tested, and the “Percent Effect” value was -11.51%.
In the case of `CN(C)c1ccc(C(=O)N2CCN(Cc3cscn3)CC2)cc1F`, the “Percent Effect” value is reported as -147.3%.
For `CO[C@H]1CN(C(=O)c2ccnnc2)[C@@H]2COC[C@H]12`, the “Percent Effect” value was -17.32%.
For `Cn1c(=O)oc2cc(S(=O)(=O)N3CCC(c4ccccc4)C3)c(Cl)cc21` (configuration not stated), the “Percent Effect” value was -8.531%.
In the case of `CN(C)CCN(Cc1ccc(C(F)(F)F)cc1)C(=O)c1cc[nH]n1`, the “Percent Effect” value is reported as 33.3%.
For `CC(C)C(=O)NC1CCN(c2cccc(OC(F)(F)F)c2)C1=O` (configuration not stated), the “Percent Effect” value was -46.04%.
In the case of `O=C(CCN1CCCC1C1CCCCC1)N1CCc2sccc2C1` (configuration not stated), the “Percent Effect” value is reported as 58.84%.
In the case of `CO[C@@H]1CCN(Cc2ccccn2)[C@@H]2CN(Cc3ccco3)C[C@@H]21.O=C(O)C(F)(F)F.O=C(O)C(F)(F)F.O=C(O)C(F)(F)F`, the “Percent Effect” value is reported as 81.61%.
`COc1cccc2c1ccn2CCC(=O)Nc1c2c(nn1C)CSC2` was tested, and the “Percent Effect” value was 27.59%.
`Cc1noc([C@@]23CCO[C@@H]2CCN(S(=O)(=O)c2cccnc2)C3)n1` was tested, and the “Percent Effect” value was -112.8%.
`CN(CC1CCN(CCO)CC1)CC(O)c1ccc(F)c(F)c1` (configuration not stated) was tested, and the “Percent Effect” value was 76.36%.
In the case of `OCCCN1CCc2[nH]nc(C(c3ccccc3)c3ccccc3)c2C1`, the “Percent Effect” value is reported as 71.73%.
With `CN(C)[C@@H]1CCN(S(=O)(=O)C2CC2)[C@H]1Cc1ccccc1.O=C(O)C(F)(F)F` the “Percent Effect” value was 63.58%.
In the case of `CCc1ccc2nc(C)cc(C(=O)NC[C@@H]3CCNC[C@H]3O)c2c1`, the “Percent Effect” value is reported as -50.87%.
For `O=C(CCn1ccnn1)N1CCCC(n2cncn2)C1` (configuration not stated), the “Percent Effect” value was -95.7%.
For `CC(C)OC[C@H]1CCC[C@]12CN(C(=O)C1CCOCC1)CCO2`, the “Percent Effect” value was -62.83%.
In the case of `Cc1ccc2nc(CN3CCCCC3CCN3CCOCC3)cn2c1` (configuration not stated), the “Percent Effect” value is reported as 7.984%.
`COc1cccc(CCC(=O)Nc2cnc3c(c2)c(C)nn3C)c1OC` was tested, and the “Percent Effect” value was -140.4%.
`CCc1cnc(CN(C(C)=O)C2CCN(CCc3ccccn3)C2)o1` (configuration not stated) was tested, and the “Percent Effect” value was -120.8%.
In the case of `CN(C)C1Cc2ccccc2N(S(=O)(=O)c2cccc(C#N)c2)C1` (configuration not stated), the “Percent Effect” value is reported as 75.93%.
In the case of `COc1cc(F)ccc1N(C)Cc1cccnc1`, the “Percent Effect” value is reported as -76.29%.
For `O=C(NCc1cnn2cccnc12)c1cccc(CC2CCNCC2)c1`, the “Percent Effect” value was 65.91%.
With `CCNc1ncc2c(n1)CN(c1ccc(OC(F)(F)F)cc1)C2=O` the “Percent Effect” value was 14.47%.
`COc1cc(CNC(C)Cn2cccn2)cc(Cl)c1OC.Cl` (configuration not stated) was tested, and the “Percent Effect” value was -39.22%.
In the case of `CC(C)Nc1ccnc(N2Cc3cnc(C(C)(C)C)nc3C2)n1`, the “Percent Effect” value is reported as 49.86%.
`O=C(O)C(F)(F)F.O=C(c1cccs1)N1CC[C@@H]2CN(C3CCOCC3)CCO[C@@H]2C1` was tested, and the “Percent Effect” value was -28.53%.
`COc1ncccc1CN1CCC2(CC1)CN(c1ccccn1)CCO2.O=C(O)C(F)(F)F.O=C(O)C(F)(F)F.O=C(O)C(F)(F)F` was tested, and the “Percent Effect” value was 55.38%.
`Clc1cccc(C(NCc2ncc[nH]2)c2ccccn2)c1` (configuration not stated) was tested, and the “Percent Effect” value was 86.37%.
`Cc1cccc(NC(=O)N2CC(C(=O)NC(C)C)C3(CCOCC3)C2)c1` (configuration not stated) was tested, and the “Percent Effect” value was -4.046%.
`Cc1cc2nc(C(C)C)cc(N3CCN(c4ccc(O)cc4)CC3)n2n1` was tested, and the “Percent Effect” value was -69.46%.
With `CNC(=O)C1(c2cnccn2)CCCN1C(=O)c1cccnc1OC` (configuration not stated) the “Percent Effect” value was -138.6%.

From ChEMBL document CHEMBL3988442, “University of Dundee, Small-Polar-MMV Screening Library” (2021)
